An excerpt weighted towards active compounds, which were near 2.9% of everything screened.
PLCb3 inh: human PLC-beta3 inhibitors, primary screen, biochemical, fluorescence; 1-phosphatidylinositol 4,5-bisphosphate phosphodiesterase beta-3 (Homo sapiens), Q01970; Purified PLC-beta3, fluorogenic substrate; inhibition, % at 12.2 µM; hit rate 0.18% among 370,000; AID 720704, 2013; in the data active = inhibition above about 11%
ADAM10 inh: human ADAM10 inhibitors, primary screen, biochemical, QFRET, HTS. Disintegrin and metalloproteinase domain-containing protein 10 (Homo sapiens), O14672. recombinant ADAM10, EDANS/DABCYL FRET peptide cleavage, 3 h. inhibition, % at 7 µM. hit rate 0.62% among 370,000. AID 720582, 2013;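 active = inhibition above a per-campaign cutoff equal to the mean of compounds falling between control-based bounds plus 3 SD, cut at about 20% in these data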
proKLK7 act: proKLK7 zymogen activators, primary screen, biochemical, fluorescence intensity | hit rate 0.9% among 370,000 | AID 652039, 2013 | Kallikrein-7 (Homo sapiens), P49862 | activation, % at 7 µM | purified proKLK7, EDANS-DABCYL substrate fluorescence; 100% is mature enzyme control, 0% vehicle;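 active = activation above the mean of all tested compounds plus 3 SD, computed per campaign excluding outliers beyond control limits, cut at about 13% in these data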
ADAM17 inh: ADAM17 inhibitors, primary screen, biochemical, QFRET | recombinant ADAM17, EDANS/DABCYL FRET peptide cleavage | inhibition, % at 6.95 µM | AID 720648, 2013 | hit rate 0.83% among 370,000 | Disintegrin and metalloproteinase domain-containing protein 17 (Homo sapiens), P78536;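 active = inhibition above the mean of compounds lying between control limits plus 3 SD, set per campaign, cut at about 8.5% in these data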
PLCg1 inh: PLC-gamma1 enzyme inhibitors, primary screen, biochemical, fluorescence, purified enzyme | 1-phosphatidylinositol 4,5-bisphosphate phosphodiesterase gamma-1 (Homo sapiens), P19174 | fluorogenic substrate | inhibition, % at 12.2 µM | hit rate 0.84% among 370,000 | AID 720700, 2013; in the data active = inhibition above about 9.5%
Target sequence (P19174 whole entry, looked up): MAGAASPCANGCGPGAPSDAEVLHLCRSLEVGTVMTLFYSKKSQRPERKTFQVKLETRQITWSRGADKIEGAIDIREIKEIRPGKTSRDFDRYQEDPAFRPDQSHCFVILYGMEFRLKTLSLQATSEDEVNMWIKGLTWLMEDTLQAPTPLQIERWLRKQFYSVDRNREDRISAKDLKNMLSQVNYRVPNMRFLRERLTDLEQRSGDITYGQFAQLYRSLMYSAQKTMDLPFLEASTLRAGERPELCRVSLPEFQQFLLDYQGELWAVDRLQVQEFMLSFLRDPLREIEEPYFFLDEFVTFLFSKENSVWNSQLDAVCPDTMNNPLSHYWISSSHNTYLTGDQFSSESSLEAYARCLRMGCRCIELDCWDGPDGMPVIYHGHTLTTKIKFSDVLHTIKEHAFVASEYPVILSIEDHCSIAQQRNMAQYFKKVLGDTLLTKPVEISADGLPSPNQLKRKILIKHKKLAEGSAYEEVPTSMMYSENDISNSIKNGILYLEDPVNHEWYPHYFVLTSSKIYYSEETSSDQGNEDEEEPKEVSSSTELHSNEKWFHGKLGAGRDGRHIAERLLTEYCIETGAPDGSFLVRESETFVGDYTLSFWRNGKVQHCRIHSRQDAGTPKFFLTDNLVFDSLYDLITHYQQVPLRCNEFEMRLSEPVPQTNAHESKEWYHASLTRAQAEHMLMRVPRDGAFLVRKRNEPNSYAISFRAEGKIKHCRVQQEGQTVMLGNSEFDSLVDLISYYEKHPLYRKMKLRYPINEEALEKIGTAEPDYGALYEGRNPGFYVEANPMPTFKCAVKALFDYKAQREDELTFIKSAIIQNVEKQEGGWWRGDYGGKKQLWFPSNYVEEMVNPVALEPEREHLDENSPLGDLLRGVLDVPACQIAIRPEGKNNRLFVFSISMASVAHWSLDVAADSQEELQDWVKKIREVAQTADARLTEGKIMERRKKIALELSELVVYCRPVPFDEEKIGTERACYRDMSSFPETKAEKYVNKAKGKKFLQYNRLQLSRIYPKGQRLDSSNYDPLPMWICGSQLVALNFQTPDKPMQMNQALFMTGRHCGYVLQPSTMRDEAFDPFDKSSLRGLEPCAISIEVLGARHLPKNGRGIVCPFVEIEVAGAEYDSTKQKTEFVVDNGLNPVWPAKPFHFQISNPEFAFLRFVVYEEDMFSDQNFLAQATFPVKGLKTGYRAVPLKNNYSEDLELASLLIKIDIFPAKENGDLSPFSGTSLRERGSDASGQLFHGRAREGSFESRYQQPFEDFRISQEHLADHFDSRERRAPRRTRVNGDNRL
proKLK7 act conf: proKLK7 zymogen activators, confirmation, biochemical, fluorescence intensity, triplicate | purified proKLK7, EDANS-DABCYL substrate fluorescence; scaled: vehicle 0, mature enzyme 100 | activation, % at 7 µM | shares compounds with proKLK7 act | hit rate 68% among 3,200;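 active = activation, as change over the incubation, above the mean of all tested compounds plus 3 SD, cut at about 13% in these data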
EDANS interfere: EDANS-DABCYL substrate optical interference, artefact control for kallikrein-7 zymogen activator project, biochemical, fluorescence intensity, high throughput | shares compounds with proKLK7 act | no enzyme, 4 h; solvent 0%, active enzyme control 100% | activation, % at 7 µM | hit rate 80% among 3,200 | AID 686952, 2013;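 active = activation above the all-compound mean plus 3 SD, ignoring values outside control-based bounds, cut at about 4.8% in these data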;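 note: value is the 4 h activation minus the activation read at time zero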
K7 EDANS ctr: counter-screen for kallikrein-7 activators: EDANS-DABCYL interference, dose response; shares compounds with proKLK7 act; EDANS-DABCYL peptide fluorescence interference, no enzyme; EC50, µM; hit rate 20% among 250; AID 720493;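 active = compounds that raise the fluorescence signal in this interference counterscreen, with EC50 at or below 10 µM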;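 note: intact quenched peptide substrate alone read at 355 nm excitation and 520 nm emission; signal is fluorescence gain from T0 to T4 after four hours at room temperature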
Each line names hits and unclear results; the compound was inactive in the other large screens (follow-up assays come after a bar, where shown).

Cc1cc(C)n(-c2ccc([N+](=O)[O-])cc2)n1	none
Cc1ccc2nc(NC(=O)C3CCN(S(=O)(=O)c4cccnc4)CC3)sc2c1	none
COCCn1c(N)c(C#N)c2nc3ccccc3nc21	proKLK7 act 62 | proKLK7 act conf 60 | EDANS interfere 72
Cc1ccc(Cn2c(=N)c(C(=O)NCC3CCCO3)cc3c(=O)n4cccc(C)c4nc32)cc1 (stereo not given)	none
CC(C)C1NC2(C(=O)c3ccccc3C2=O)C2C(=O)N(c3ccc(F)cc3)C(=O)C12 (stereo not given)	proKLK7 act 20 | proKLK7 act conf inactive | EDANS interfere inactive
Cc1cc(NCCCn2ccnc2)n2c(nc3ccccc32)c1C#N	proKLK7 act 17 | proKLK7 act conf 54 | EDANS interfere 72
CC1CN(C2=Nc3cccc4cccc2c34)CC(C)O1 (stereo not given)	proKLK7 act 44.0 | proKLK7 act conf inactive | EDANS interfere 5.7
CN(C)/C=C1\C=C2C(=O)c3ccccc3N2C1=O	proKLK7 act 14 | proKLK7 act conf 72 | EDANS interfere 66
COc1ccccc1-c1cc(-c2ccccc2)nc(=O)[nH]1	proKLK7 act 18 | proKLK7 act conf inactive | EDANS interfere 14
CNC(=O)c1cc2c(=O)n3cccc(C)c3nc2n(C(C)C)c1=N	proKLK7 act 91 | proKLK7 act conf 71 | EDANS interfere 71
COc1cc2ccc(=O)oc2cc1OCC(O)C(C)(C)O (stereo not given)	proKLK7 act 21.0 | proKLK7 act conf 32.9 | EDANS interfere 47.6
CCCCn1c(-c2nn(C)cc2Cl)n[nH]c1=S	none
CSc1nn2c(C)c(C)c(C)nc2c1C#N	none
CN(C)c1ccc(/C=C/c2cccc[n+]2[O-])cc1	proKLK7 act 31.7 | proKLK7 act conf 215.6 | EDANS interfere 235.6
Cc1ccc2c(CC(=O)N(CC3CCCO3)c3c(N)n(Cc4ccccc4)c(=O)[nH]c3=O)coc2c1 (stereo not given)	none
CC(C)=CCNc1ncnc2c1c(C#N)cn2C1OC(CO)C(O)C1O (stereo not given)	none
COC(=O)COc1ccc(-c2ccc(F)cc2)cc1C=O	proKLK7 act 13.4 | proKLK7 act conf inactive | EDANS interfere inactive
O=C(/C=C/c1cccc(F)c1)Nc1nccs1	none
Cc1c(CC(=O)NCC(=O)N[C@H](Cc2ccccc2)C(=O)O)c(=O)oc2cc(O)ccc12	proKLK7 act 72.2 | proKLK7 act conf 63.7 | EDANS interfere 72.9
Cc1cc(NCCCN(C)C)n2c(nc3ccccc32)c1C#N	proKLK7 act 72 | proKLK7 act conf 72 | EDANS interfere 69
CCCn1c(=N)c(C(=O)NCC2CCCO2)cc2c(=O)n3cccc(C)c3nc21 (stereo not given)	proKLK7 act 83 | proKLK7 act conf inactive | EDANS interfere inactive
O=C(NC1=NCCS1)c1cc(-c2cccs2)nc2ccccc12	proKLK7 act 35 | proKLK7 act conf inactive | EDANS interfere inactive
Cc1ccc(C=Nc2ccccc2C(N)=O)cc1	proKLK7 act 18.7 | proKLK7 act conf 40.5 | EDANS interfere 31.1 | K7 EDANS ctr inactive
CCOC(=O)c1c(NC(=O)COC(=O)CCCOc2ccc(OC)cc2)sc(C(=O)NC)c1C	none
Cc1ccccc1C=Nc1ccccc1C(N)=O	proKLK7 act 18.0 | proKLK7 act conf 28.0 | EDANS interfere 28.5
O=C(CCc1nc(-c2ccccc2F)no1)NC1CCCCC1	none
COCCCn1c(=N)c(C(=O)NCC2CCCO2)cc2c(=O)n3cccc(C)c3nc21 (stereo not given)	proKLK7 act 121 | proKLK7 act conf 61 | EDANS interfere 71
N#Cc1c(-c2ccco2)cc(-c2ccccn2)nc1N	proKLK7 act 13.0 | proKLK7 act conf 41.0 | EDANS interfere 39.8
CCc1nnc(NC(=O)c2cc(-c3cccnc3)nc3ccccc23)s1	none
O=C(Cn1ccnc1[N+](=O)[O-])NCc1ccccc1	none
Cc1cccc(N2CCN(C(=O)C3CCC(CNS(=O)(=O)c4cccs4)CC3)CC2)c1C (stereo not given)	none
CC(OC(=O)C1CCN(c2ccc(C(F)(F)F)cn2)CC1)C(=O)Nc1ccc(S(N)(=O)=O)cc1 (stereo not given)	none
O=C1[C@@H]2[C@H](C(=O)N1C[C@@H](COCc1ccccc1)Oc1cccc3c1S(=O)(=O)N(CCc1ccc(F)cc1)C[C@H](COCc1ccccc1)O3)[C@@H]1C=C[C@H]2C1	none
O=C(Oc1ccc2ccc(=O)oc2c1)c1ccccc1	proKLK7 act 241.5 | proKLK7 act conf 589.2 | EDANS interfere 593.5
O=C(c1cc2c(=O)n3ccccc3nc2s1)N1CCN(Cc2ccccc2)CC1	proKLK7 act 25 | proKLK7 act conf inactive | EDANS interfere inactive
COc1cc(/C=N/NC(=O)c2nnn(-c3nonc3N)c2-c2cccs2)ccc1O	none
Cc1cccn2c(=O)c3cc(C(=O)NCC4CCCO4)c(=N)n(C4CCCC4)c3nc12 (stereo not given)	proKLK7 act 81.0 | proKLK7 act conf inactive | EDANS interfere inactive
Nc1c(Cl)cc(Cl)cc1C(=O)OCC(=O)NC1CC1	proKLK7 act 22 | proKLK7 act conf 36 | EDANS interfere 33
CSc1ccc(C2NC(=O)c3ccccc3N2)cc1 (stereo not given)	proKLK7 act 17 | proKLK7 act conf 17 | EDANS interfere 13 | K7 EDANS ctr inactive
Cn1c(SCC(=O)N2CCN(c3ccccc3)CC2)nnc1-c1ccncc1	none
O=C(c1ccc(F)cc1)N1CCN(C2CCCCC2)CC1	none
CN(C)c1ccc2nc3ccc(=O)cc-3sc2c1	proKLK7 act 54 | proKLK7 act conf 143 | EDANS interfere 133
COc1ccc(C2NC(=O)c3ccccc3N2)c(OC)c1OC (stereo not given)	proKLK7 act 33 | proKLK7 act conf 45 | EDANS interfere 47
O=C(CC1(CC(=O)N2CCOCC2)CCCC1)Nc1ccc(F)cc1	none
Cc1noc(C)c1C(=O)OCC(=O)Nc1ccccc1C(=O)NC(C)c1ccccc1 (stereo not given)	none
CC(=O)c1cccc(NC(=O)c2ccc(N(Cc3ccccc3C)S(C)(=O)=O)cc2)c1	none

Bioassay records as filed in PubChem.
